Key:
Assay in all cases: log2 ratio of Biotin-Ahx-Ub-VS probe labelling (fragment/DMSO); higher = less target engagement (more negative = stronger competition), active = hit call of the paper (q ≤ 0.05, log2 ratio ≤ -1)
Details in all cases: compound concentration: 200 uM; treatment time: 3 h
USP42 = molecular target: T1, USP42 (UniProt Q9H9J4)
T1 sequence (whole entry): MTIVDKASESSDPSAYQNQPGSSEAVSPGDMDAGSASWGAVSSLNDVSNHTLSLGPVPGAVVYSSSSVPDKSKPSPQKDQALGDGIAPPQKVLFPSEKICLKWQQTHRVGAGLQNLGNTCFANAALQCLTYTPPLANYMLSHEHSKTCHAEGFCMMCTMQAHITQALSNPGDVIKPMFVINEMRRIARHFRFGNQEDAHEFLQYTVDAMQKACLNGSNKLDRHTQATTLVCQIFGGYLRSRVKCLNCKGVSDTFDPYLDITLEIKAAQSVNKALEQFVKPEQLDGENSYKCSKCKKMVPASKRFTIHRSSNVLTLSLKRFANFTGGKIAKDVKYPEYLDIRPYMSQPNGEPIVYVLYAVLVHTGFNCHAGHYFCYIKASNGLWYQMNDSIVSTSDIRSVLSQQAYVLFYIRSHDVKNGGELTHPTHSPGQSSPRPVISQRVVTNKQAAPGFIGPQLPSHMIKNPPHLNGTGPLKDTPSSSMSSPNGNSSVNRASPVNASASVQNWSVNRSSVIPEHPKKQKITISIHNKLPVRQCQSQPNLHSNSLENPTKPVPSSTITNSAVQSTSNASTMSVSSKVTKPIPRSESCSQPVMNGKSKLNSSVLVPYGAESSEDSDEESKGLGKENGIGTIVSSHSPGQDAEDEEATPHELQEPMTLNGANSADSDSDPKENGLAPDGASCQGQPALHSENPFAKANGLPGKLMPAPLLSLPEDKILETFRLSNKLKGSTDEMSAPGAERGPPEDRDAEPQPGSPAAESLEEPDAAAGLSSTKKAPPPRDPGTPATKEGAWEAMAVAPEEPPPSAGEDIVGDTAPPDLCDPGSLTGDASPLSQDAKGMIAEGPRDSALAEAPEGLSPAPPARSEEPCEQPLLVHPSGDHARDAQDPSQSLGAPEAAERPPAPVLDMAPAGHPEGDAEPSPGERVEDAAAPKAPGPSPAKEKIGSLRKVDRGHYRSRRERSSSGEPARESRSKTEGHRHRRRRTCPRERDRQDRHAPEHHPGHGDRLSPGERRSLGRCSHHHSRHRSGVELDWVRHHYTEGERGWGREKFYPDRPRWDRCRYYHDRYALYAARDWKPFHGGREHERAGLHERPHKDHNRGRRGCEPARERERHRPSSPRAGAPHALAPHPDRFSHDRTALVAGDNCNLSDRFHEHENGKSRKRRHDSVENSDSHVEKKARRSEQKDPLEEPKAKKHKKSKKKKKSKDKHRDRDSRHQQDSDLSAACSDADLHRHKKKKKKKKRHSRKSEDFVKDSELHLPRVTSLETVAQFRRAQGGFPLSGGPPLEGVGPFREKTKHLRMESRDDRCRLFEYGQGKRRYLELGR
Outline: (§1)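 Average log2 ratios of fragment over vehicle were obtained by unpaired t-test from global-median-normalised Spectronaut label-free quantities. Proteins with ≥2 unique peptides were included. HEK293T lysate (495 µg per sample) was treated in triplicate with fragment at 200 µM or vehicle for 3 h, then with Biotin-Ahx-Ub-VS at 0.5 µM final for 1 h, and labelled DUBs were NeutrAvidin-enriched and run by diaPASEF LC-MS/MS.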

USP46 = USP46 (UniProt P62068)
USP46, sequence (P62068 whole entry): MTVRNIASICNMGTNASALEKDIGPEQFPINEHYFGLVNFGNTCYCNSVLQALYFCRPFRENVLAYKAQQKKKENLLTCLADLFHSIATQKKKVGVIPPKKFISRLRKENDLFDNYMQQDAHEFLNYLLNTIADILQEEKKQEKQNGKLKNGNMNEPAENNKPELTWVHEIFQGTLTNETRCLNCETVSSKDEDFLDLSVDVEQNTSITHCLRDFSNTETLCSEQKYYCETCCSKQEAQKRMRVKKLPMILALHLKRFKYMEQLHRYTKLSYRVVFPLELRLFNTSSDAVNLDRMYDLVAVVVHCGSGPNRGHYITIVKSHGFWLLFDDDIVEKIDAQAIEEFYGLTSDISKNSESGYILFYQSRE
Outline: as §1

USP47 = molecular target: T2, USP47 (UniProt Q96K76)
T2 sequence (whole entry): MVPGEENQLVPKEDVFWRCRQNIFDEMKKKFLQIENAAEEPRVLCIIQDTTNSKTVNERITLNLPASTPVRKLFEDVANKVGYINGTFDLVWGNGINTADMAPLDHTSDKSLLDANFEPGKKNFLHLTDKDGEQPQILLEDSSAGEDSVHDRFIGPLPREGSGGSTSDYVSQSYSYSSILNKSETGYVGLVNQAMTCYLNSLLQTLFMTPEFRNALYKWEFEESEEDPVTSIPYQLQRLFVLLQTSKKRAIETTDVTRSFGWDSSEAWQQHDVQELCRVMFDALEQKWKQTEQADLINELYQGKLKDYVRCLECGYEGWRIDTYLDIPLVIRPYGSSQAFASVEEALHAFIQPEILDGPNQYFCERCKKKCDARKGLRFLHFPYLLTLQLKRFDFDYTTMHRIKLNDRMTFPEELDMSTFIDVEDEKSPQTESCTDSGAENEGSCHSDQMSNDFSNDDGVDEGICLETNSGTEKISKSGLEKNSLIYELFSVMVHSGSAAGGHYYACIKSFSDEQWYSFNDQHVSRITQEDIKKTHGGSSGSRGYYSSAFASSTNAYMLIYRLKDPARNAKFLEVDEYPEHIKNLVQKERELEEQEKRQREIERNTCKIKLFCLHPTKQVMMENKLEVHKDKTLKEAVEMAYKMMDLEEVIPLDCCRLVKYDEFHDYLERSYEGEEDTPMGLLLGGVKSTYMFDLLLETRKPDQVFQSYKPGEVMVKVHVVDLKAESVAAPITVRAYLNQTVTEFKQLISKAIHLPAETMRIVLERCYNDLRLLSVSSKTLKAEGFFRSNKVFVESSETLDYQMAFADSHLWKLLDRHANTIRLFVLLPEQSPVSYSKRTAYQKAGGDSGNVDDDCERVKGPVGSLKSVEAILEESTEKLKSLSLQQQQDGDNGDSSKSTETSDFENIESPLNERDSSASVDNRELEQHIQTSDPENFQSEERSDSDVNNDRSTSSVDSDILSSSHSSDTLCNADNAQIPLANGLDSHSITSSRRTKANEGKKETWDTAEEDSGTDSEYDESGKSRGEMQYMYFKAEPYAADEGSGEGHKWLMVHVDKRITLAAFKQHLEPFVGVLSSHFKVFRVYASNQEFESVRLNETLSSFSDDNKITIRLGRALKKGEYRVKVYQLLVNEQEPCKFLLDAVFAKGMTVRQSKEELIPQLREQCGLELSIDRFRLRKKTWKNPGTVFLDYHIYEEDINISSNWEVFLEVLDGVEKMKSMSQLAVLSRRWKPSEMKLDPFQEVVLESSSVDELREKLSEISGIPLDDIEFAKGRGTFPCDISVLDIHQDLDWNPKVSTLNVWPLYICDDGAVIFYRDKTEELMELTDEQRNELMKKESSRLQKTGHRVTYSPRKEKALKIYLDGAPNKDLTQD
Outline: as §1

USP48 = molecular target: T3, USP48 (UniProt Q86UV5)
T3 sequence (whole entry): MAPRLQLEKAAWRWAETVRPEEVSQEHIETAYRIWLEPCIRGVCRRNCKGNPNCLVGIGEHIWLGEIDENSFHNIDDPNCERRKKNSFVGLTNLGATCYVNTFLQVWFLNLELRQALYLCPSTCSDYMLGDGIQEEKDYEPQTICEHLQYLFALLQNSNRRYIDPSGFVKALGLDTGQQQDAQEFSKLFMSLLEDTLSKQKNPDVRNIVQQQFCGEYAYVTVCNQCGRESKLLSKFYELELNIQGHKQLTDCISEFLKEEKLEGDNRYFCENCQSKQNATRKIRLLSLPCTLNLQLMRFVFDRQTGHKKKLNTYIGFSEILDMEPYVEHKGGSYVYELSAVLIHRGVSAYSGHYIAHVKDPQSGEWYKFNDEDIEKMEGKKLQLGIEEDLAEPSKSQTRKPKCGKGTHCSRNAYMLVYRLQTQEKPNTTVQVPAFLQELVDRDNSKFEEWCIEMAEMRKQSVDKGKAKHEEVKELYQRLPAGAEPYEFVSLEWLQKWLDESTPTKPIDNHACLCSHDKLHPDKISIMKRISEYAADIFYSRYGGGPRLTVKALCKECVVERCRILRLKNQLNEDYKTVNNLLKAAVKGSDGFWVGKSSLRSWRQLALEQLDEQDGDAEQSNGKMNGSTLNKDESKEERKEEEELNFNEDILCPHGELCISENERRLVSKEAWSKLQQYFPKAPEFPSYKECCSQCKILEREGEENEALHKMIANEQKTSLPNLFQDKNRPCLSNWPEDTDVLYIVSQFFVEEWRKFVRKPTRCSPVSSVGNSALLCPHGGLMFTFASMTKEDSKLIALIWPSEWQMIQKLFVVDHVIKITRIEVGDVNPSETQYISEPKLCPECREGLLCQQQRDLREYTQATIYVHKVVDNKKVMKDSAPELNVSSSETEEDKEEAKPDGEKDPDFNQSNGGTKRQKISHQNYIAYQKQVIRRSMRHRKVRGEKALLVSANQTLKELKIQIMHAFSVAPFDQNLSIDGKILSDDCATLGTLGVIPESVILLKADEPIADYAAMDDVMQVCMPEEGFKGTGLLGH
Outline: as §1

USP5 = molecular target: T4, USP5 (UniProt P45974)
T4 sequence (whole entry): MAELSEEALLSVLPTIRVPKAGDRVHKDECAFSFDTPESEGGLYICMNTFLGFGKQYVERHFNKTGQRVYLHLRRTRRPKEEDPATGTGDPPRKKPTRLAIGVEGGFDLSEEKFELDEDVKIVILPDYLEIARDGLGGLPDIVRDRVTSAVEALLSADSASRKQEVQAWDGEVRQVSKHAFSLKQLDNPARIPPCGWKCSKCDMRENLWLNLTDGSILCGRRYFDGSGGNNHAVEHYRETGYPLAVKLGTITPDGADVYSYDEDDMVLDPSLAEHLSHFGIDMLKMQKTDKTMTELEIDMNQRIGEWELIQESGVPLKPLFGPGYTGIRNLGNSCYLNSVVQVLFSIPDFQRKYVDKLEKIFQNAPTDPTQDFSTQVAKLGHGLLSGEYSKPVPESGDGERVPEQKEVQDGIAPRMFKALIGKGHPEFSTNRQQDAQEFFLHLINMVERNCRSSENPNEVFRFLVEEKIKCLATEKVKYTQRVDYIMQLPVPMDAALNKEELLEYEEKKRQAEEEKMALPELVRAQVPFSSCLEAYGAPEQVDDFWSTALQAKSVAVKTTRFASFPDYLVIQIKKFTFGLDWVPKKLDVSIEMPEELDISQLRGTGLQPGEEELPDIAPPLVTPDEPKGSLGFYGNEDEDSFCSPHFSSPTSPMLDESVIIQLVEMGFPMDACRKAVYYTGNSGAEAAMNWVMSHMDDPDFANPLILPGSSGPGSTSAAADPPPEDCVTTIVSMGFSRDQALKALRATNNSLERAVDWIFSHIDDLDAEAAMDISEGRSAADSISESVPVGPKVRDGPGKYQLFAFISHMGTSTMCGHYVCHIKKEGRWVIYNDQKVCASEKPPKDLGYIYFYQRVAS
Outline: as §1

USP54 = USP54 (UniProt Q70EL1)
USP54, sequence (Q70EL1 whole entry): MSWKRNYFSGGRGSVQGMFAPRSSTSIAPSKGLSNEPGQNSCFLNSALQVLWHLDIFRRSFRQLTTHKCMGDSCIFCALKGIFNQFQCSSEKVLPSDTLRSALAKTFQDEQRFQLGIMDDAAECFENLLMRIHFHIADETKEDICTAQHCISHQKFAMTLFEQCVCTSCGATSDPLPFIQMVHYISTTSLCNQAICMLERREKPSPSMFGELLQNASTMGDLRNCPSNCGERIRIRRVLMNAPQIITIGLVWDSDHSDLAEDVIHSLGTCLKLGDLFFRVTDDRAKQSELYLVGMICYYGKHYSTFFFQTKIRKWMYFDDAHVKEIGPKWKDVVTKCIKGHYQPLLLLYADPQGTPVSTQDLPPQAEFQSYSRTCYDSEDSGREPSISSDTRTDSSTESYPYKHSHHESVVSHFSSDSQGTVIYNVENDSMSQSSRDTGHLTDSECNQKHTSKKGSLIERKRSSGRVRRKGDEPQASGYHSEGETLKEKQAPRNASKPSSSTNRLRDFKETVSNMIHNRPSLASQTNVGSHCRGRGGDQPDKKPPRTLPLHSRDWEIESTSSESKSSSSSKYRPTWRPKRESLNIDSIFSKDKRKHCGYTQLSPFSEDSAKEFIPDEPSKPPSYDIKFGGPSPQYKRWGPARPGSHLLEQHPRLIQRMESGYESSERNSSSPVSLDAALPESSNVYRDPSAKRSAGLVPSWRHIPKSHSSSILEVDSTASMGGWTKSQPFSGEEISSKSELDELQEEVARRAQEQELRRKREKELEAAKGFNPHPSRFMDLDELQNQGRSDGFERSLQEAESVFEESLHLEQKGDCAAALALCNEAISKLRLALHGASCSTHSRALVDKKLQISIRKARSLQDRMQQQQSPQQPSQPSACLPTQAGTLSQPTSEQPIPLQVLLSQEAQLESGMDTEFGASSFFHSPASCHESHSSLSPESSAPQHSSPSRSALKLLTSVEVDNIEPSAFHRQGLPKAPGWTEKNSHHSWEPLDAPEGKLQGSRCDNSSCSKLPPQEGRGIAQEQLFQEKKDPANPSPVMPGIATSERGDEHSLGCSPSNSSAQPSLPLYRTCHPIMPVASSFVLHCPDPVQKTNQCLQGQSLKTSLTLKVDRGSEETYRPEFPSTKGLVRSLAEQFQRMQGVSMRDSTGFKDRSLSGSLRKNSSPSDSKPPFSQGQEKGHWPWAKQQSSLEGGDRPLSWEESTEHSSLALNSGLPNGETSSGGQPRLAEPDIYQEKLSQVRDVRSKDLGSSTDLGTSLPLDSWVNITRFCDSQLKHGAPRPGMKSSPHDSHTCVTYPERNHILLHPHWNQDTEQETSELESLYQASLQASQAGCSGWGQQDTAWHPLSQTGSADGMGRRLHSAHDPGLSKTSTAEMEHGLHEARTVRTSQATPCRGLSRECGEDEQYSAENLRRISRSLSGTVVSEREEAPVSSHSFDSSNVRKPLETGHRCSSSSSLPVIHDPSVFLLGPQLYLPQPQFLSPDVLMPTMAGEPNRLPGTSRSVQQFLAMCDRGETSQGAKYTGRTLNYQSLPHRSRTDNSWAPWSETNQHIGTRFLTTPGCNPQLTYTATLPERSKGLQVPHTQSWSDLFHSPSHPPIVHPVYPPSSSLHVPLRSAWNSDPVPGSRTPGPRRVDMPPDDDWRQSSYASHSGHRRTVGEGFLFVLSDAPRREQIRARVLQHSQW
Outline: as §1

USP7 = USP7 (UniProt Q93009)
Outline: as §1

USP8 = molecular target: T5, USP8 (UniProt P40818)
T5 sequence (whole entry): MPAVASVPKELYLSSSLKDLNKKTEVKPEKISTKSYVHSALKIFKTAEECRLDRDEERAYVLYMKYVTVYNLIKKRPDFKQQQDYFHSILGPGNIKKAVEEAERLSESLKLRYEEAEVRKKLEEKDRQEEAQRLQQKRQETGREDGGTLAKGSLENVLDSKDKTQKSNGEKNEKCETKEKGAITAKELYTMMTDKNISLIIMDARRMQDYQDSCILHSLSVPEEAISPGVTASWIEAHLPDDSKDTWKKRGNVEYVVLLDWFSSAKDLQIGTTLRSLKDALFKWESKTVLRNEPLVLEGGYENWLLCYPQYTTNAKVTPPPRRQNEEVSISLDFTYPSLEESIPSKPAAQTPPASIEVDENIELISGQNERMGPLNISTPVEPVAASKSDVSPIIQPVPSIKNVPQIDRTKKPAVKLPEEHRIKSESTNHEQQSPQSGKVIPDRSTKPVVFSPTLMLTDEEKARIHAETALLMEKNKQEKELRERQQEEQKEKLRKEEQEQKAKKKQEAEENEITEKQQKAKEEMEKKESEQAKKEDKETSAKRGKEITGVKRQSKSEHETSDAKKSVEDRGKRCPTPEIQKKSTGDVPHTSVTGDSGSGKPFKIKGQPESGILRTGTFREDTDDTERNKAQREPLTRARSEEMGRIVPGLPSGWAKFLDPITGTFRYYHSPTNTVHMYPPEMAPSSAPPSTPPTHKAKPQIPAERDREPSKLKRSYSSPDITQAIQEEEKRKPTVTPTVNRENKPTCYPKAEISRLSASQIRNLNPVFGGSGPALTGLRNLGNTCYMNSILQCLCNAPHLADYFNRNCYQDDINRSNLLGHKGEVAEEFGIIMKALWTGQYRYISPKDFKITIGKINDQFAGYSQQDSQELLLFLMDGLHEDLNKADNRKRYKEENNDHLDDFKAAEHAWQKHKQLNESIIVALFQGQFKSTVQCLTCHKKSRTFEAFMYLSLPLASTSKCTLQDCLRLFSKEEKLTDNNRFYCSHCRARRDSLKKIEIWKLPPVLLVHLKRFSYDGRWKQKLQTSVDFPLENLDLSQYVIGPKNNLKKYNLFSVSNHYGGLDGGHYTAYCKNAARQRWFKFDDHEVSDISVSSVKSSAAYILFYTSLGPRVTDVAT
Outline: as §1

USP9X = USP9X (UniProt Q93008)
USP9X, sequence (Q93008 whole entry): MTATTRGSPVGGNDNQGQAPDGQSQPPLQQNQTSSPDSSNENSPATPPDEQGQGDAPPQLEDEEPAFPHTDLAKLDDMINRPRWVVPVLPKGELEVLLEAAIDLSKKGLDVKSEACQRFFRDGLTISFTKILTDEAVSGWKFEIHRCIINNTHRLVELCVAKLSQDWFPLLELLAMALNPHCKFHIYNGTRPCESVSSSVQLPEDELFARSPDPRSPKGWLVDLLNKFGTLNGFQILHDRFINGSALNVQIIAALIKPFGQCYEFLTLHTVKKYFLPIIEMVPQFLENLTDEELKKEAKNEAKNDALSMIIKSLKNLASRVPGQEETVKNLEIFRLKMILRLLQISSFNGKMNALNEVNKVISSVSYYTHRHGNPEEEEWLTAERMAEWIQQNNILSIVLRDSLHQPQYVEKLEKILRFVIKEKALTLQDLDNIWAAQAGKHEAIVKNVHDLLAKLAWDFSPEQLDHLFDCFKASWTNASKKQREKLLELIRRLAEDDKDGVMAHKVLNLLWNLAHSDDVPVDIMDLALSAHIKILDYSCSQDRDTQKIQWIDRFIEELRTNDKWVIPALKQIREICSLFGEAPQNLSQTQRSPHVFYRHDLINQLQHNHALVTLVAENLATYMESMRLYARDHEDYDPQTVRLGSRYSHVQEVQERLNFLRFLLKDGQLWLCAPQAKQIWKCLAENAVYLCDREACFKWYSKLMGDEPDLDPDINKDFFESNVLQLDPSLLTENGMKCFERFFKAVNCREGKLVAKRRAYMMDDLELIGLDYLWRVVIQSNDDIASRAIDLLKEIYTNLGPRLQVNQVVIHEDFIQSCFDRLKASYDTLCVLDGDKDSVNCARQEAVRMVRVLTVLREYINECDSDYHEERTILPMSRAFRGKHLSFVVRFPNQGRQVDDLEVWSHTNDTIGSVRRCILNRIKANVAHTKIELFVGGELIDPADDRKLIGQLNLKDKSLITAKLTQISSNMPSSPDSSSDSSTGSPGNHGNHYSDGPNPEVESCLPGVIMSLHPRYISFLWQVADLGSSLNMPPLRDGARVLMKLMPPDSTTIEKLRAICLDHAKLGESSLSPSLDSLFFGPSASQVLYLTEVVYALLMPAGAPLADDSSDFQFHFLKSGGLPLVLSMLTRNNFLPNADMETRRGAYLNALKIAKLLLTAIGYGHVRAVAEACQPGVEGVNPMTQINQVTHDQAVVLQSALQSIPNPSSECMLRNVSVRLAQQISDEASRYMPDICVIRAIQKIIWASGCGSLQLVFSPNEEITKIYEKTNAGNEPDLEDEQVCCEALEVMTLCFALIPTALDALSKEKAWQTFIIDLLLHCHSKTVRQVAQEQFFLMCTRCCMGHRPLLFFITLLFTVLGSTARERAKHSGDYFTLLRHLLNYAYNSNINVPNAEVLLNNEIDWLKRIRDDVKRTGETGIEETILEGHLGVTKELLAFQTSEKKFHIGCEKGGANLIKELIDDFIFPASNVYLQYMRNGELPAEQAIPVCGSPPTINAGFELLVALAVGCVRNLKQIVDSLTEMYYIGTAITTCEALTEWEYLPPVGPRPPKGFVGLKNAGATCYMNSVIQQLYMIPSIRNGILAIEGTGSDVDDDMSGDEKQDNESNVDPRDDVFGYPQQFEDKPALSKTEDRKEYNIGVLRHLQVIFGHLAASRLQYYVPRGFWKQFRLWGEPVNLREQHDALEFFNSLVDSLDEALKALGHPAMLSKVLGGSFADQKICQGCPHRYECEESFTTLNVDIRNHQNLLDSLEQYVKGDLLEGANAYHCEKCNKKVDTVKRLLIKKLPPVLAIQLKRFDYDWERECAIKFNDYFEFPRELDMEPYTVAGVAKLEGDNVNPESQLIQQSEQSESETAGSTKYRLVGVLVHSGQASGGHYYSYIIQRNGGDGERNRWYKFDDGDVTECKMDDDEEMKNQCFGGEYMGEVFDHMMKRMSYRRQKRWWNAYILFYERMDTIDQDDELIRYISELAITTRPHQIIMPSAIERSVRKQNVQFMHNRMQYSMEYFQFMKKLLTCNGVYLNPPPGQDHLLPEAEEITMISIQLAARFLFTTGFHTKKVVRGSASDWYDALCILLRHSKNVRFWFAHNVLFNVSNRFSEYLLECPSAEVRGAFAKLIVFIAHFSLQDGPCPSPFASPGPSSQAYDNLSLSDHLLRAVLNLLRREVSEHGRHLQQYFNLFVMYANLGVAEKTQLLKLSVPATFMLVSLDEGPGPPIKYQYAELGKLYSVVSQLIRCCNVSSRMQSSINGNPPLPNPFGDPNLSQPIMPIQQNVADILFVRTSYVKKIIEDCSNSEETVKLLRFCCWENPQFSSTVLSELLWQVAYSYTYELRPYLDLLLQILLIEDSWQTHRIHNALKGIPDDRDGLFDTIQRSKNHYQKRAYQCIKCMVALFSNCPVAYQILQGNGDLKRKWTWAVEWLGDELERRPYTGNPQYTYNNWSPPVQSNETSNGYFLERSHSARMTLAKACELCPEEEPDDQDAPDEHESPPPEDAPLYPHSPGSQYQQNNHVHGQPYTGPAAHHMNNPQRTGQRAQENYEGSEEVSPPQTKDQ
Outline: as §1

UniProt O00487 = molecular target: UniProt O00487
UniProt O00487, sequence (O00487 whole entry): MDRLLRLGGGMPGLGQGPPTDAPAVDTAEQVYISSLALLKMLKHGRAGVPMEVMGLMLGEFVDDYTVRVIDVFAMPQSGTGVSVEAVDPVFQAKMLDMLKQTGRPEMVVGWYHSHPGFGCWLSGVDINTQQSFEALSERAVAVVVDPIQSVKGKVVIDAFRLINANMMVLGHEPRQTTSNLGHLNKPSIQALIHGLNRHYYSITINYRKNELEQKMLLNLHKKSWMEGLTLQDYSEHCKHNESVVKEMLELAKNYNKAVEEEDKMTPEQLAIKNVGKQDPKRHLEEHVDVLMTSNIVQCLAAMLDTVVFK
Outline: as §1

Measured: log2 ratio of Biotin-Ahx-Ub-VS probe labelling

N#Cc1ccc(Cl)cc1NC(=O)CCl
inactive: USP42 -0.385 | USP46 0.0423 | USP47 -0.413 | USP48 -0.305 | USP5 -0.153 | USP54 -0.514 | USP7 -0.47 | USP8 -0.0467 | USP9X -0.0196 | UniProt O00487 0.0781

Reference: the supplement of paper PMC11732987, “Enantioselective OTUD7B fragment discovery through chemoproteomics screening and high-throughput optimisation” (Communications Chemistry, 2025)
